Outcome data for 40 compounds are collected here from PubChem BioAssay (Tox21).

Results filed as inconclusive are left out. Active and inactive are the calls of the source. Calls follow the shape of the dose curve; as a rule, active = well fitted cell-killing curve with a large enough effect in the repeat runs; inconclusive = weak or mixed curves; inactive = no such curve, though single readings can be large or run the other way.

The assay is described as follows: qHTS assay to identify small molecule antagonists of the peroxisome proliferator-activated receptor delta (PPARd) signaling pathway - cell viability counter screen (AID 743213). Also: nearly all actives have a fitted effect of over 50% in size. To be noted: PPARd-bla HEK293H viability, CellTiter-Glo luminescence, 17 h; series mostly up to 62 µM. The source says:
U.S. Tox21 Program National Center for Advancing Translational Sciences [NCATS] NIH Chemical Genomics Center [NCGC] U.S. Environmental Protection Agency [EPA] National Institutes of Environmental Health Sciences [NIEHS] National Toxicology Program [NTP] U.S. Food and Drug Administration [FDA] Tox21 Assay Overview: The peroxisome proliferator-activated receptors (PPARs) are lipid-activated transcription factors of the nuclear receptor superfamily with three distinct subtypes namely PPAR alpha, PPAR delta (PPARd) and PPAR gamma. All these subtypes heterodimerizes with Retinoid X receptor (RXR) and have different physiological functions. […] To identify the compounds that inhibit PPAR-delta signaling, GeneBLAzer PPAR delta UAS-bla HEK293H cell line (Invitrogen, Carlsbad, CA, USA) containing a beta-lactamase reporter gene under the control of an Upstream Activator Sequence (UAS) was used to screen the Tox21 compound library. The cytotoxicity of the Tox21 compound library against the PPARd-bla cell line was tested in parallel by measuring the cell viability using CellTiter-Glo assay (Promega, Madison, WI) in the same wells.
Tox21 Assay Protocol Summary: PPARd-bla cells were dispensed at 3000 cells/5uL/well in 1536-well black wall/clear bottom plates using a Multidrop Combi (Thermo Fisher Scientific, Waltham, MA) dispenser. After the assay plates were incubated at 37 C and 5% CO2 for 5 h, 23 nL of compounds dissolved in DMSO, positive controls or DMSO only was transferred to the assay plate by a Pintool station (Kalypsys, San Diego, CA), followed by addition of 1ul L165041 (300 nM, final concentration in the wells). The assay plates were incubated at 37 C for 17 h, and then 1 uL of LiveBLAzerTM B/G FRET substrate was added using a Bioraptr Flying Reagent Dispenser (FRD) workstation (Beckman Coulter, Indianapolis, IN, USA). The assay plates were incubated at room temperature for 2 h and fluorescence intensity was measured by an Envision plate reader (PerkinElmer, Shelton, CT). For cell viability readout that measures cytotoxicity, 3 ul/well of CellTiter-Glo reagent was added into the assay plates using a Bioraptr FRD. After 30 min incubation at room temperature, the luminescence intensity in the plates was measured using a ViewLux plate reader (PerkinElmer).
A general note: In qHTS, concentration-response curves come from the screen itself.
With `COC(=O)c1cccnc1`, the call was inactive.

On to `C=CCc1ccc(OC)c(OC)c1`, for which the result was inactive.

Take `CC1(C)NC(=O)NC1=O`: the result was inactive.

Take `O=C(OCC1CCC2OC2C1)C1CCC2OC2C1` (stereo not given): the result was inactive.

For the compound `CCCCCCCCCCN`, the compound was called inactive.

For the compound `OCc1ccccc1`, the compound was classed as inactive.

For `CC(=O)OCCOC(C)=O`, the call was inactive.

As to `NCCNCCN`, the result was inactive.

As for `Clc1ccccn1`, the compound was called inactive.

As for `CC(C)CC(C)O` (stereo not given), the outcome was inactive.

With `C=CC[N+](C)(C)CC=C`, the outcome was inactive.

Turning to `COCCOC(=O)c1ccccc1C(=O)OCCOC`, the call was inactive.

In the case of `CC(=O)OCc1ccccc1`, the compound was called inactive.

On to `O=[N+]([O-])c1ccc2nc[nH]c2c1`, for which the outcome was inactive.

`CN(C)CCOC(=O)COc1ccc(Cl)cc1`: the outcome was inactive.

As to `CCNC(=S)NCC`, the call was inactive.

For `CN(C)c1ccc(Cc2ccc(N(C)C)cc2)cc1`, the call was inactive.

As to `O=C(O)/C=C/C(=O)O`, the call was inactive.

Turning to `Brc1ccc(Br)c(Br)c1`, the compound was classed as inactive.

Take `C=C(C)CNCC`: the compound was called inactive.

Consider `Cc1ccc2ncccc2c1`, for which the result was inactive.

In the case of `CC(C)(Oc1ccc(CCNC(=O)c2ccc(Cl)cc2)cc1)C(=O)O`, the compound was called inactive.

Regarding `CCCCCCCCCCCCCCCC(=O)OC(C)C`, the compound was called inactive.

`NCCN1CCNCC1`: the outcome was inactive.

Turning to `CC1(C)S[C@@H]2[C@H](NC(=O)COc3ccccc3)C(=O)N2[C@H]1C(=O)O`, the outcome was inactive.

Take `C=CCCCCCCCCC(=O)O`: the compound was called inactive.

With `CN1C(=O)CC[C@H]1c1cccnc1`, the outcome was inactive.

For the compound `CCNc1cccc(C)c1`, the outcome was inactive.

For the compound `COC(=O)CCCC(=O)OC`, the call was inactive.

In the case of `CCOCC(=O)O`, the result was inactive.

On to `CC(C)CC(=O)CC(C)CC(C)C` (stereo not given), for which the compound was classed as inactive.

In the case of `O=c1[nH]cnc2[nH]ncc12`, the compound was called inactive.

On to `C=CC(C)CCCC(C)(C)O` (stereo not given), for which the call was inactive.

`C[C@]12CCC(=O)C=C1CC[C@@H]1[C@@H]2[C@@H](O)C[C@@]2(C)[C@H]1CC[C@]2(O)C(=O)CO`: the compound was called inactive.

Turning to `CC(C)c1cccc(C(C)C)c1`, the call was inactive.

For `O=S(=O)(O)c1ccccc1`, the outcome was inactive.

As for `C=C(C)C(=O)OCC(C)C`, the compound was called inactive.

As for `O=C(O)Cn1c(=O)n(Cc2ccc(Br)cc2F)c(=O)c2ccc(Cl)cc21`, the compound was classed as inactive.

As to `COc1ccc(C)cc1N`, the compound was called inactive.

Regarding `CCCCCCCCCCCC(=O)OC`, the compound was called inactive.
